The values that follow come from PubChem BioAssay AID743395 (Broad Institute, 2014).

The campaign covered roughly 1,200 compounds. About 480 (40%) were called active. The set was probably picked from earlier hits. These entries were drawn from the full list. Entries with a potency or affinity are not part of this list. Values without a mark were called inactive. No rule for the calls is given here.

A short description of this test: viability loss in human hepatoma cells – cell-based, CellTiter-Glo luminescence, cherry-pick, set 2, cytotoxicity control, dose response (AID 743395).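 Also: 0% = neutral control wells and -100% = positive control wells.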 Particulars: HepG2 viability, CellTiter-Glo ATP luminescence, 72 h; series mostly up to 26 µM; activity change, negative = cytotoxicity: at the top concentration.
With `CO[C@@H](CN(C)S(=O)(=O)c1ccc(C)cc1)[C@H](C)CN([C@@H](C)CO)S(=O)(=O)c1cccc(Cl)c1`, the “activity change, negative = cytotoxicity” value is -16.6%. On to `O=C(Cc1ccccn1)NCC[C@@H]1CC[C@H](NC(=O)Nc2ccc(C(F)(F)F)cc2)[C@@H](CO)O1`, for which the “activity change, negative = cytotoxicity” value is 1.07%. For `O=C(O)c1ccccc1-c1nc(-c2ccccc2)c(-c2ccccc2)[nH]1` the value was -25.1%; for `O=C(NCc1ccccc1)C(c1ccc(-c2ccccc2)cc1)n1c(=O)c(-c2cc3ccccc3[nH]2)nc2ccccc21` (stereo not drawn), -5.02%. For `COc1cc2c(cc1OC)C(c1cccs1)N(C(=O)c1cccnc1)CC2` (stereo not drawn) the value was -25.9%; for `Cc1cc(C(=O)CN2CCN(CC(=O)Nc3ccc(F)cc3)CC2)c(C)n1C1CC1`, -2.91%. As for `CCCOc1ccc(C(=O)CCCC(=O)c2ccc(OCCC)cc2)cc1`, the “activity change, negative = cytotoxicity” value is -3.1%. The result for `CCOc1ccc(C(=O)NCC(=O)N2CCN(Cc3ccccc3)CC2)cc1` reads -6.18%; that for `CN1/C(=C\C=C2/SC(=S)N(CC(=O)O)C2=O)C(C)(C)c2ccccc21`, -18.5%.

On to `C=CCN(CC=C)C(=S)Nc1ccc(OC)c(OC)c1`, for which the “activity change, negative = cytotoxicity” value is -1.78%. For the molecule `Cc1ccc(CNC(=O)COC(=O)c2ccc(S(=O)(=O)N(C)C)cc2)cc1`, the “activity change, negative = cytotoxicity” value is 7.94%. For `CCOc1ccc(C(=O)NNC(=O)CCNC(=O)c2ccc(Br)cc2)cc1OC` the value was -12.4%; for `Cc1nnc(NC(=O)CSc2nccn2-c2cccc(C)c2C)s1`, -16.7%; for `Cc1cc(Br)c(NC(=O)C(C)Sc2nnnn2C)c(Br)c1` (stereo not drawn), 3.4%. As for `NS(=O)(=O)c1ccc(NNC(=O)c2ccc(Br)o2)c([N+](=O)[O-])c1`, the “activity change, negative = cytotoxicity” value was -24.1%.

As for `CC(C)NC(=O)c1ccc(COc2cccc3ccccc23)o1`, the “activity change, negative = cytotoxicity” value is -11.9%.

In the case of `Cc1cc(C(=O)NNC(=O)c2ccc(Cl)c(S(N)(=O)=O)c2)c(C)o1`, the “activity change, negative = cytotoxicity” value is 14.8%.

`Cc1ccc(S(=O)(=O)N2CCOCC2)cc1NC(=O)CSc1n[nH]c(N)n1`: the “activity change, negative = cytotoxicity” value is -17%. For `O=C(Nc1ccccc1F)N1C[C@H]2[C@@H](c3ccccc31)[C@@H](CO)N2C(=O)c1ccccn1` the value was -6.17%.

As to `COc1ccccc1NS(=O)(=O)c1cc(N=N/C(C(=O)Nc2ccc(Cl)cc2)=C(/C)O)ccc1C`, the “activity change, negative = cytotoxicity” value is -9.69%. Regarding `COc1ccccc1NS(=O)(=O)c1cc(C(=O)N2CCCCCC2)ccc1C`, the “activity change, negative = cytotoxicity” value is -19.5%. In the case of `O=C(NC(=S)Nc1ccc(-c2ccccc2)cc1)c1ccccc1`, the “activity change, negative = cytotoxicity” value was -2.74%. Consider `Cc1ccc(C(=O)NNC(=O)c2ccc(S(=O)(=O)N3CCCCC3)cc2)cc1`, for which the “activity change, negative = cytotoxicity” value is 0.237%. `CNC(=O)C1CC(=O)N(c2ccc(OCC(=O)Nc3ccccc3)cc2)C1` (stereo not drawn): the “activity change, negative = cytotoxicity” value was -11.5%. For `COc1ccccc1N1CC(C(=O)Nc2ccc(S(=O)(=O)N3CCCC3)cc2)CC1=O` (stereo not drawn), the “activity change, negative = cytotoxicity” value is -10.9%. For `COc1ccc(C2=NOC(C(=O)NCc3ccccc3)C2)cc1` (stereo not drawn) the value was -14%. The result for `COc1ccc(Cc2nnc(NC(=O)c3ccc(F)cc3)s2)cc1OC` reads -2.21%; that for `COc1ccc2c(c1)c(CC(=O)OCC(=O)O)c(C)n2C(=O)c1ccc(Cl)cc1`, -10.6%; that for `Cc1ccc(S(=O)(=O)N2CCN(C(=O)COC(=O)/C=C/c3ccc(Cl)cc3)CC2)c(C)c1`, 5.43%. On to `N#Cc1ncn(C2OC(CO)C(O)C2O)c1N` (stereo not drawn), for which the “activity change, negative = cytotoxicity” value was -7.3%. For `Cc1cc(Cl)cc(C)c1OCCn1ccnc1` the value was 3.36%; for `Cc1ccc(NC(=O)COC(=O)CCC2CCCC2)c(Br)c1`, -10.8%. For `COc1ccc2c3c([nH]c2c1)[C@@H](CO)N(S(=O)(=O)c1cn(C)cn1)CC31CCN(CC2CCCCC2)CC1` the value was -1.36%. For the molecule `CCCC(=O)Nc1ccc2c(c1)C(=O)N(C)C[C@@H](OC)[C@H](C)CN(C(=O)CN1CCOCC1)[C@H](C)CO2`, the “activity change, negative = cytotoxicity” value was -4.55%.

Consider `Cc1ccc(/C=N/NC(=O)C2COc3ccccc3O2)s1` (stereo not drawn), for which the “activity change, negative = cytotoxicity” value was -13.9%. For `NS(=O)(=O)c1ccc(Cl)c(S(N)(=O)=O)c1` the value was -3.33%. For `CCN(CC)c1ccc(/C=C(/C#N)c2nc3ccc(C)cc3[nH]2)c(OC(C)C)c1` the value was -32.9%; for `Cc1cc(C)c(C(=O)NC2CCCc3c2cnn3-c2cccc(C)c2C)o1` (stereo not drawn), -9.1%. For `CCNC(=S)NNC(=O)CC(C)C` the value was -4.94%; for `CC(=O)NC(=S)Nc1ccc(NC(=S)NC(=O)/C=C/c2ccco2)cc1`, -3.21%; for `O=C(/C=C/c1ccco1)NC(=S)Nc1nc(-c2ccc3ccccc3c2)cs1`, -2.42%. As to `CN(C(=O)c1ccccc1C(=O)OCC(=O)Nc1ccc(S(N)(=O)=O)cc1)c1ccccc1`, the “activity change, negative = cytotoxicity” value was -17.8%. The result for `CCCCc1nc(Cl)c(CO)n1Cc1ccc(-c2ccccc2-c2nn[nH]n2)cc1` reads 6.61%; that for `COc1cc(NC(=O)COC(=O)c2n[nH]c3ccccc23)c(C)cc1[N+](=O)[O-]`, -11.9%. For the molecule `COCCSc1ccccc1C(=O)Nc1cc([N+](=O)[O-])ccc1OC`, the “activity change, negative = cytotoxicity” value was -19.6%.

In the case of `C=CCn1c(SCC(=O)N(C)C2CCS(=O)(=O)C2)nc2ccccc2c1=O` (stereo not drawn), the “activity change, negative = cytotoxicity” value is -11.1%. The result for `COC(=O)c1cc2c(=O)c3ccccc3oc2nc1/C=C/N(C)C` reads 6.84%; that for `O=C(Cc1ccccn1)NCC[C@@H]1CC[C@H](NC(=O)Nc2ccc(C(F)(F)F)cc2)[C@H](CO)O1`, 2.91%. With `CCOC(=O)C1=CN(Cc2ccco2)S(=O)(=O)NC1c1ccc(C(F)(F)F)cc1` (stereo not drawn), the “activity change, negative = cytotoxicity” value was -15%. For the molecule `Cc1cc(C(=O)CN2C(=O)C(=O)N(Cc3ccccc3)C2=O)c(C)n1Cc1ccccc1`, the “activity change, negative = cytotoxicity” value was -8.93%.

For `CC(C)[N+]1(C)[C@@H]2CC[C@@H]1CC(OC(=O)C(CO)c1ccccc1)C2` (stereo partly drawn), the “activity change, negative = cytotoxicity” value is -13.9%.

Regarding `Cc1noc(C)c1NC(=O)N(C)C[C@H]1Oc2cc(C#CCC3CCCC3)ccc2S(=O)(=O)N([C@@H](C)CO)C[C@@H]1C`, the “activity change, negative = cytotoxicity” value was -21.9%. For `CCC1(C)Cc2ccccc2-c2nc[nH]c(=O)c21` (stereo not drawn) the value was -19.7%.

With `O=S(=O)(c1ccc(OCc2ccc(Br)cc2)cc1)N1CCOCC1`, the “activity change, negative = cytotoxicity” value was 2.21%. The result for `COc1cc(C(c2sc3nc(C)nn3c2O)N2CCN(c3ccccc3)CC2)cc(OC)c1OC` (stereo not drawn) reads 20.9%.

In the case of `Cn1nnnc1N=N/C(=N/Nc1ccccc1)c1ccccc1`, the “activity change, negative = cytotoxicity” value is -12.8%. For `Cc1cccc(C(=O)NCC(=O)OCC(=O)N(C)CC(=O)Nc2ccccc2Cl)c1`, the “activity change, negative = cytotoxicity” value was -8.28%. The result for `COc1ccccc1C#Cc1ccc2c(c1)O[C@H](CN(C)Cc1cccnc1)[C@H](C)CN([C@@H](C)CO)S2(=O)=O` reads -5.36%; that for `C[C@H]1CN([C@@H](C)CO)S(=O)(=O)c2ccc(/C=C/c3ccccc3)cc2O[C@H]1CN(C)Cc1ccccc1`, -32.4%. For `COc1ccccc1C#Cc1ccc2c(c1)O[C@@H](CN(C)Cc1cccnc1)[C@H](C)CN([C@@H](C)CO)S2(=O)=O` the value was 5.01%. `C[C@@H]1CN([C@H](C)CO)S(=O)(=O)c2ccc(C#Cc3ccccc3F)cc2O[C@H]1CN(C)C(=O)Cc1cccnc1`: the “activity change, negative = cytotoxicity” value was 21.9%. The result for `O=C(NC1CCCCC1)c1cc(C2CC2)nn1-c1ccccc1` reads 2.5%; that for `O=C(CNC1CCCCC1)NN=C(c1ccccc1)c1ccccc1`, -17.1%.

Take `Clc1ccc(Nc2ccc3ccccc3n2)cc1`: the “activity change, negative = cytotoxicity” value was -12.5%. On to `CC(=O)Nc1ccc(S(=O)(=O)Nc2cccc(-c3nc4cc(C)ccc4o3)c2)cc1`, for which the “activity change, negative = cytotoxicity” value is -22.7%.

On to `CC(=O)Nc1cccc(NC(=O)CN2c3cccc4cccc(c34)S2(=O)=O)c1`, for which the “activity change, negative = cytotoxicity” value was -14%.

As to `Cc1cc(Nc2ccc(Br)cc2)nc2ccccc12`, the “activity change, negative = cytotoxicity” value is -20.8%. Regarding `CC(=O)Nc1ccc(S(=O)(=O)N2c3ccccc3C(C)=CC2(C)C)cc1`, the “activity change, negative = cytotoxicity” value is -29.7%.

As to `CCC1(C2=CCCCC2)C(=O)NC(=S)N=C1N` (stereo not drawn), the “activity change, negative = cytotoxicity” value was -1.67%.

With `Cc1cccc(S(=O)(=O)N2C[C@H]3[C@@H](c4ccccc42)[C@H](CO)N3CC2CCCC2)c1`, the “activity change, negative = cytotoxicity” value is -7.41%. For `COc1cccc(-c2ccc([C@H]3[C@@H](CO)N(C(=O)c4ccccn4)[C@H]3C#N)cc2)c1` the value was -1.97%; for `N#Cc1ccc(-c2ccc3c(c2)[C@H]2[C@H](CCN2S(=O)(=O)c2ccccc2F)[C@@H](CO)N3)cc1`, -15.8%.

In the case of `CCCNC(=O)N1CC2(CN(S(=O)(=O)c3cccc(OC)c3)C2)c2c(n(C)c3cc(OC)ccc23)[C@H]1CO`, the “activity change, negative = cytotoxicity” value is -5.83%.

Consider `N#Cc1ccc(-c2ccc(C3[C@@H]4CN(C(=O)C5CCC5)C[C@H]3N4)cc2)cc1` (stereo partly drawn), for which the “activity change, negative = cytotoxicity” value is -25.8%.

For `CCOC(=O)/C(=C/C=C1\Sc2cc(C)c(C)cc2N1CC)C(C)=O`, the “activity change, negative = cytotoxicity” value is -4.04%. The result for `COCC(C)n1c(SCC(=O)N2CC(=O)Nc3ccccc32)nc2ccccc2c1=O` (stereo not drawn) reads -14.5%; that for `CCN(CC(=O)Nc1c(F)cccc1F)C(=O)C1CC1`, -0.756%. As for `CN(c1ccc(OCCOc2ccccc2Cl)cc1)S(=O)(=O)c1ccccc1`, the “activity change, negative = cytotoxicity” value was -26.7%.

For the molecule `O=C1c2cccc3c(N4CCCCC4)ccc(c23)C(=O)N1c1cccc(O)c1`, the “activity change, negative = cytotoxicity” value is -8.5%. The result for `Cn1c(=O)c(NC2CCCCC2)c2c3c(cccc31)C(=O)c1ccccc1-2` reads 5.22%.

As to `O=C(COC(=O)/C=C/c1ccccc1Cl)NC(=O)NCc1ccccc1`, the “activity change, negative = cytotoxicity” value was -17.1%. For `Cc1cccc(C(=O)N(Cc2ccco2)c2c(N)n(Cc3ccccc3)c(=O)[nH]c2=O)c1` the value was -0.07%; for `CC1CN(S(=O)(=O)c2ccc(C(=O)Nc3ccccc3F)cc2)CC(C)O1` (stereo not drawn), -17.4%. `COc1ccccc1N(C)S(=O)(=O)c1ccc(C(=O)Nc2nccs2)cc1`: the “activity change, negative = cytotoxicity” value was -9.42%. The result for `c1ccc(-c2csc(NC3=NCCCCC3)n2)cc1` reads -1.28%; that for `CCOc1cc(OCC)c(C(C)=O)cc1OCC`, 4.37%. For `CCn1c(SCC(=O)N/N=C/c2ccc(O)c(OC)c2)nc2ccccc21` the value was 0.421%. The result for `COc1cccc2c1C(=O)C=C(C)C2=O` reads -10.7%; that for `Cc1ccc(NC(=O)c2ccc(Cl)c(S(=O)(=O)Nc3c(C)n(C)n(-c4ccccc4)c3=O)c2)cc1Cl`, 0.196%. Turning to `O=c1[nH]c(CN2CCN(c3ccc(O)cc3)CC2)nc2scc(-c3ccc(Cl)cc3)c12`, the “activity change, negative = cytotoxicity” value is -28.1%.

On to `CCOC(=O)N1CCN(C(=O)C2CCC(=O)N(CCCN3CCCC3=O)C2)CC1` (stereo not drawn), for which the “activity change, negative = cytotoxicity” value is 4.66%. Take `COc1ccc(Cl)cc1C(=O)NNC(=O)CCNS(=O)(=O)c1ccccc1`: the “activity change, negative = cytotoxicity” value is -24.7%. As to `COc1ccccc1NS(=O)(=O)c1ccc(C)c(C(=O)Nc2cc(C)on2)c1`, the “activity change, negative = cytotoxicity” value is -9.34%. For `COC(=O)c1ccc(CS(=O)(=O)c2ccc(F)cc2)o1` the value was 14.9%. For the molecule `Nc1[nH]nc2ncc3cc4ccccc4nc3c12`, the “activity change, negative = cytotoxicity” value was -30.7%. For `Clc1cccc(-c2ccc(C=Nc3ccc(N4CCOCC4)cc3)o2)c1Cl` the value was -1.34%. For the molecule `O=C(CN1CCOc2ccccc21)NCc1ccc(Cl)cc1`, the “activity change, negative = cytotoxicity” value is -14.9%. The result for `COC(=O)COc1cccc2c(=O)n(CC(=O)NCc3ccccc3)ccc12` reads 1.47%.
